From the supplement of paper PMC13380429

Columns and labels:
[1] = test system: Vero E6 infected with SARS-CoV-2; experiment: morphology score (similarity to uninfected cells); higher = more like uninfected cells; settings: 24 h
[2] = test system: Vero E6 infected with SARS-CoV-2; experiment: SARS-CoV-2 infection rate relative to infected DMSO; higher = more infection, active = 60 or less; settings: 24 h

## CN(C/C=C/C#CC(C)(C)C)Cc1cccc2ccccc12 [terbinafine] (10 µM)
[1]
  morphology score: 0.413
[2]
  SARS-CoV-2 infection rate: 81% (inactive)

## Cc1cc(=O)oc2c(C=O)c(O)ccc12 (10 µM)
[1]
  morphology score: 0.206
[2]
  SARS-CoV-2 infection rate: 106% (inactive)

## CC(C)(Cc1ccc2ccccc2c1)NC[C@@H](O)COc1cccc(Cl)c1C#N (10 µM)
[1]
  morphology score: 0.703
[2]
  SARS-CoV-2 infection rate: 9.5% (active)

## COc1ccc(COc2cc3oc(=O)c4cc(C(C)O)ccc4c3cc2OC)cc1 (configuration not stated) [palomid-529] (10 µM)
[1]
  morphology score: 0.0689
[2]
  SARS-CoV-2 infection rate: 113% (inactive)

## CCN(CC)CCOc1ccccc1C(=O)CCc1ccccc1 [etafenone] (10 µM)
[1]
  morphology score: 0.151
[2]
  SARS-CoV-2 infection rate: 97.5% (inactive)

## Clc1ccc(C(OCCN2CCCCC2)c2ccccc2)cc1 (configuration not stated) [cloperastine] (10 µM)
[1]
  morphology score: 0.412
[2]
  SARS-CoV-2 infection rate: 75.5% (inactive)

## O=C(OCCOCCO)c1ccccc1Nc1cccc(C(F)(F)F)c1 [etofenamate] (10 µM)
[1]
  morphology score: -0.0601
[2]
  SARS-CoV-2 infection rate: 112% (inactive)

## Nc1nc(Nc2ccccc2)nc2c1ncn2[C@@H]1O[C@H](CO)[C@@H](O)[C@H]1O (10 µM)
[1]
  morphology score: 0.144
[2]
  SARS-CoV-2 infection rate: 102% (inactive)

## CN1CCC(OC(c2ccccc2)c2ccccc2)CC1 [diphenylpyraline] (10 µM)
[1]
  morphology score: 0.291
[2]
  SARS-CoV-2 infection rate: 82.5% (inactive)

## CC1(C)CCC(C)(C)c2cc(C3(c4ccc5cc(C(=O)O)ccc5c4)SCCS3)ccc21 (10 µM)
[1]
  morphology score: 0.132
[2]
  SARS-CoV-2 infection rate: 98% (inactive)

## N[C@H](C(=O)O)c1ccc(O)c(C(=O)O)c1 [3-carboxy-4-hydroxyphenylglycine-(S)] (10 µM)
[1]
  morphology score: 0.115
[2]
  SARS-CoV-2 infection rate: 95% (inactive)

## CCCCCCNC(=O)n1cc(F)c(=O)[nH]c1=O [carmofur] (0.833333 µM)
[1]
  morphology score: 0.222
[2]
  SARS-CoV-2 infection rate: 96% (inactive)

## NC(N)=O [urea] (10 µM)
[1]
  morphology score: -0.168
[2]
  SARS-CoV-2 infection rate: 114% (inactive)

## NC(CO)(CO)CO [trometamol] (10 µM)
[1]
  morphology score: -0.0719
[2]
  SARS-CoV-2 infection rate: 106% (inactive)

## CN(C)CCCCC(=O)Nc1ccc(NC(=S)NC(=O)c2ccc(C(C)(C)C)cc2)cc1 [tenovin-6] (0.833333 µM)
[1]
  morphology score: -0.102
[2]
  SARS-CoV-2 infection rate: 86% (inactive)

## COc1cc(N2CCN(C)CC2)ccc1Nc1nccc(-c2cn(C)c3cnccc23)n1 (0.833333 µM)
[1]
  morphology score: 0.377
[2]
  SARS-CoV-2 infection rate: 100% (inactive)

## CN(C(=O)CN(CCO)CC(=O)N(C)C(C)(C)Cc1ccccc1)C(C)(C)Cc1ccccc1 [oxethazaine] (10 µM)
[1]
  morphology score: -0.169
[2]
  SARS-CoV-2 infection rate: 102% (inactive)

## C[C@]12CC[C@@H](O)C[C@H]1CC[C@@H]1[C@@H]2CC[C@]2(C)C(=O)CC[C@@H]12 [3-alpha-hydroxy-5-beta-androstan-17-one] (10 µM)
[1]
  morphology score: 0.223
[2]
  SARS-CoV-2 infection rate: 102% (inactive)

## C#CCOC(=O)C1=CCCN(C)C1 [arecaidine-propargyl-ester] (10 µM)
[1]
  morphology score: 0.0331
[2]
  SARS-CoV-2 infection rate: 93.5% (inactive)

## CCCCc1nc(Cl)c(C(=O)O)n1Cc1ccc(-c2ccccc2-c2nn[nH]n2)cc1 [carboxylosartan] (10 µM)
[1]
  morphology score: -0.00666
[2]
  SARS-CoV-2 infection rate: 106% (inactive)

## N=C(N)NCc1cccc(I)c1 [iobenguane] (10 µM)
[1]
  morphology score: 0.132
[2]
  SARS-CoV-2 infection rate: 100% (inactive)

## CC(=O)Nc1ccc(OC[C@](C)(O)C(=O)Nc2ccc([N+](=O)[O-])c(C(F)(F)F)c2)cc1 [andarine] (10 µM)
[1]
  morphology score: -0.0126
[2]
  SARS-CoV-2 infection rate: 116% (inactive)

## CCOc1ccc(Cc2nccc3cc(OCC)c(OCC)cc23)cc1OCC [ethaverine] (10 µM)
[1]
  morphology score: 0.2
[2]
  SARS-CoV-2 infection rate: 100% (inactive)

## CCN1C[C@]2(COC(=O)c3ccccc3N3C(=O)C[C@H](C)C3=O)CC[C@H](OC)[C@@]34[C@@H]5C[C@H]6[C@H](OC)[C@@H]5[C@](O)(C[C@@H]6OC)[C@](O)([C@@H](OC)[C@H]23)[C@@H]14 [methyllycaconitine] (10 µM)
[1]
  morphology score: 0.00671
[2]
  SARS-CoV-2 infection rate: 110% (inactive)

## O=C(Nc1ccc(O)cc1)c1ccccc1O [N-salicoylaminophenol] (10 µM)
[1]
  morphology score: 0.168
[2]
  SARS-CoV-2 infection rate: 102% (inactive)

## CC/C(=C(/CC)c1ccc(OP(=O)(O)O)cc1)c1ccc(OP(=O)(O)O)cc1 [fosfestrol] (10 µM)
[1]
  morphology score: 0.11
[2]
  SARS-CoV-2 infection rate: 96% (inactive)

## NC1=N[C@@](c2cccc(-c3cncnc3)c2)(c2ccnc(C(F)F)c2)c2cccc(F)c21 (10 µM)
[1]
  morphology score: 0.163
[2]
  SARS-CoV-2 infection rate: 92.5% (inactive)

## COc1ccnc2[nH]cc(C(=O)C(=O)N3CCN(C(=O)c4ccccc4)C[C@H]3C)c12 (10 µM)
[1]
  morphology score: -0.0708
[2]
  SARS-CoV-2 infection rate: 99% (inactive)

## O=C1NC(=O)c2c1c1c3ccccc3[nH]c1c1[nH]c3ccccc3c21 [arcyriaflavin-a] (10 µM)
[1]
  morphology score: 0.363
[2]
  SARS-CoV-2 infection rate: 106% (inactive)

## CC(CC(C(N)=O)(c1ccccc1)c1ccccc1)N(C)C (configuration not stated) [aminopentamide] (10 µM)
[1]
  morphology score: 0.0885
[2]
  SARS-CoV-2 infection rate: 104% (inactive)

## CCN(CC)CCOC(=O)C(Cc1cccc2ccccc12)CC1CCCO1 (mixture of isomers) [naftidrofuryl] (10 µM)
[1]
  morphology score: 0.14
[2]
  SARS-CoV-2 infection rate: 104% (inactive)

## c1cc(Nc2cc(C3CC3)n[nH]2)nc(Nc2ccc3[nH]cnc3c2)n1 (0.833333 µM)
[1]
  morphology score: -0.282
[2]
  SARS-CoV-2 infection rate: 110% (inactive)

## N=C1N[C@H]2[C@H](CS[C@H]2CCCCC(=O)O)N1 [2-iminobiotin] (10 µM)
[1]
  morphology score: 0.0808
[2]
  SARS-CoV-2 infection rate: 99% (inactive)

## Fc1ccc([C@@H]2CCNC[C@H]2COc2ccc3c(c2)OCO3)cc1 [paroxetine] (10 µM)
[1]
  morphology score: -0.0761
[2]
  SARS-CoV-2 infection rate: 117% (inactive)

## COC1=C(OC)C(=O)C(CCCCCCCCCCO)=C(C)C1=O [idebenone] (10 µM)
[1]
  morphology score: -0.0056
[2]
  SARS-CoV-2 infection rate: 92.5% (inactive)

## Cn1cnc2c(NCc3ccccc3)nc(NCCO)nc21 [olomoucine] (10 µM)
[1]
  morphology score: 0.0162
[2]
  SARS-CoV-2 infection rate: 98.5% (inactive)

## CO[C@@]12[C@H](COC(N)=O)C3=C(C(=O)C(C)=C(N)C3=O)N1C[C@@H]1N[C@@H]12 [mitomycin-C] (10 µM)
[1]
  morphology score: 0.101
[2]
  SARS-CoV-2 infection rate: 104% (inactive)

## Cc1ccccc1C(=O)Nc1ccc(C(=O)N2CCCC(O)c3cc(Cl)ccc32)c(C)c1 (configuration not stated) [tolvaptan] (10 µM)
[1]
  morphology score: 0.0857
[2]
  SARS-CoV-2 infection rate: 120% (inactive)

## O=C(O)CSCC(=O)NC1CCSC1=O (configuration not stated) [erdosteine] (10 µM)
[1]
  morphology score: -0.0411
[2]
  SARS-CoV-2 infection rate: 104% (inactive)

## O=c1c(O)c(-c2ccc(O)cc2)oc2cc(O)cc(O)c12 [kaempferol] (10 µM)
[1]
  morphology score: 0.215
[2]
  SARS-CoV-2 infection rate: 108% (inactive)

## CN(C)CC/C=C1/c2ccccc2COc2ccccc21 [doxepin] (10 µM)
[1]
  morphology score: 0.0537
[2]
  SARS-CoV-2 infection rate: 105% (inactive)

## COc1ccc(/C=C2\CCCN=C2c2cccnc2)c(OC)c1 (10 µM)
[1]
  morphology score: 0.517
[2]
  SARS-CoV-2 infection rate: 87% (inactive)

## N=C(N)N/N=C/c1c(Cl)cccc1Cl [guanaben-acetate] (10 µM)
[1]
  morphology score: -0.127
[2]
  SARS-CoV-2 infection rate: 114% (inactive)

## COc1cc2c(cc1OCCCN1CCCC1)N=C(N)C21CCC1 (10 µM)
[1]
  morphology score: 0.0229
[2]
  SARS-CoV-2 infection rate: 106% (inactive)

## CC[C@]12C=CCN3CC[C@@]4(c5cc([C@@]6(C(=O)OC)C[C@@H]7C[C@@H](C(C)(F)F)CN(Cc8c6[nH]c6ccccc86)C7)c(OC)cc5N(C)[C@H]4[C@@](O)(C(=O)OC)[C@@H]1OC(C)=O)[C@@H]32 [Vinflunine Ditartrate] (10 µM)
[1]
  morphology score: -0.12
[2]
  SARS-CoV-2 infection rate: 105% (inactive)

## CC1=C(C(=O)O)N2C(=O)[C@@H](NC(=O)[C@H](N)c3ccccc3)[C@H]2SC1 [cephalexin] (10 µM)
[1]
  morphology score: 0.0139
[2]
  SARS-CoV-2 infection rate: 112% (inactive)
